{"source": "PubChem BioAssay", "key": {"[1]": {"test": "inhibitors of TNFa-induced NFkB p65 translocation, primary screen, imaging, HUVEC, MLSMR starter and 10KST1 sets (AID 438;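 active = inhibition above 20% together with a positive visual image hit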;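 also: compound added about 3h40 before a 20 min TNFalpha stimulation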;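 as to inhibition: signal is the nuclear over cytoplasmic p65 intensity ratio per well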)", "settings": "HUVEC TNFa-induced p65 nuclear translocation; cell count: measured here: nuclei count (cytotoxicity indicator), at 2.08 µM; inhibition: at 2 µM, stronger effect = higher value, 0% TNFa-plus-vehicle, 100% no-TNFa wells"}, "[2]": {"test": "reduction of polyQ htt aggregates in cells – imaging, exon1htt(103Q)mCFP cells, high-content imaging, primary screen (AID 483;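 active = visual image review flags a hit and inhibition of aggregation exceeds 20%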;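 also: compound exposure lasted 3 days before fixation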;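 as to nuclei count: percent of the per-plate median nuclei count of sample wells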)", "settings": "exon1htt(103Q)mCFP cell line, aggregate imaging, at 2 µM; inhibition of aggregation: stronger effect = higher value; nuclei count: measured here: cell count, toxicity"}, "[3]": {"test": "endothelial E-selectin expression blockers – imaging, HUVEC, immunofluorescence, MLSMR starter and 10KST1 sets, primary screen (AID 487;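 active = visually confirmed hit in the image check and inhibition above 20%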;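 as to inhibition: signal is fraction of cell area covered by stained E-selectin grains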;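 as to nuclei count: 100% = median nuclei count of all wells on the same plate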)", "settings": "HUVEC TNFalpha-induced E-selectin immunofluorescence imaging, at 2 µM; inhibition: stronger effect = higher value; nuclei count: measured here: cell number, toxicity"}, "[4]": {"target": "Voltage-gated potassium channel subunit beta-2 (Rattus norvegicus) (UniProt P62483)", "sequence (P62483 whole entry, looked up)": "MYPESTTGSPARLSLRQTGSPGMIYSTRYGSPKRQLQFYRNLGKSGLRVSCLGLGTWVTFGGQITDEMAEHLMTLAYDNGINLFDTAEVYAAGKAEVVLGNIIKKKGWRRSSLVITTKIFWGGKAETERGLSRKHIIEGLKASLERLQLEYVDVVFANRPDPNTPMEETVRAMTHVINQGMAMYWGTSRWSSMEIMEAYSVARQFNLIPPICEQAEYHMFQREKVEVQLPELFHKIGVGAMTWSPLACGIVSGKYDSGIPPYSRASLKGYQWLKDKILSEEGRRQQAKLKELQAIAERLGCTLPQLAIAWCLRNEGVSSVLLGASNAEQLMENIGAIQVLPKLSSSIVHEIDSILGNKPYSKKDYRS", "test": "inhibitors of rat Kvbeta2 reductase activity – biochemical, NADPH fluorescence, primary screen (AID 622;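 active = fluorescence slope higher than the sample average by over 3 SD, cut at about -0.22 in these data, passing the limit was not always enough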;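 also: slope of raw intensity against log time taken from 70 to 1610 s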)", "settings": "recombinant KvBeta, 4-cyanobenzaldehyde reduction, at 10 µM, stronger effect = higher value"}, "[5]": {"target": "Voltage-gated potassium channel subunit beta-2 (Rattus norvegicus) (UniProt P62483)", "test": "enhancers of rat Kvbeta2 NADPH turnover – biochemical, NADPH fluorescence, primary screen (AID 623);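 also: fluorescence intensity change per second fitted from 20 to 320 s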", "settings": "Recombinant KvBeta, NADPH fluorescence decrease slope, 10 min; at 10 µM; stronger effect = lower value"}, "[6]": {"target": "Alpha-2C adrenergic receptor (Homo sapiens) (UniProt P18825)", "sequence (P18825 whole entry, looked up)": "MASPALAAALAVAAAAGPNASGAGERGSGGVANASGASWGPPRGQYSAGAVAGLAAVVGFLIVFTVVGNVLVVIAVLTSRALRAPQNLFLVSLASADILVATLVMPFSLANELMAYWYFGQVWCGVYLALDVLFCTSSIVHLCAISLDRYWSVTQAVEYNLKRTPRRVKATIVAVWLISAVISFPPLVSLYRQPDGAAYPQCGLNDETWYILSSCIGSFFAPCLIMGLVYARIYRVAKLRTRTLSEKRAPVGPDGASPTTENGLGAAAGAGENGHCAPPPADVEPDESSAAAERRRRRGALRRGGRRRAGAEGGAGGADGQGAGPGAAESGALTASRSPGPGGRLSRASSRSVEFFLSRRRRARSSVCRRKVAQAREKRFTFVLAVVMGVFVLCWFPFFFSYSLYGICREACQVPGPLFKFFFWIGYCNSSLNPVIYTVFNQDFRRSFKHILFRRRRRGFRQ", "test": "compounds altering alpha2C-coupled GIRK flux – cell-based, HEK293 alpha2C/GIRK1/2, thallium flux, primary screen (AID 624;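 active = fluorescence slope after compound addition differing from the mean of all screened samples at 99.7% confidence, in either direction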;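 also: slope of fluorescence ratio to pre-addition baseline per second over 15 to 24 s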)", "settings": "thallium flux BTC fluorescence, at 10 µM, actives lie on both sides"}, "[7]": {"test": "blockers of RIG-like receptor reporter activation – cell-based, Sendai virus stimulus, luciferase, 10K MLSCN set, TLR/RLR signaling modifier project, primary screen (AID 602276;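 active = inhibition at or above 50% at 10 µM; inactive = inhibition below 50%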;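 also: firefly luciferase from ISG56 promoter only with Renilla not read in this screen; 0% = Sendai virus plus DMSO and 100% = medium plus DMSO without virus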)", "settings": "HEK293 RL24 IRF3 luciferase reporter, at 10 µM, stronger effect = higher value"}, "[8]": {"test": "TLR3 IRF3 reporter activation blockers – cell-based, poly I:C stimulus, luciferase, 10K MLSCN set, primary screen (AID 602277;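 active = inhibition of the reporter signal at or above 50%; inactive = inhibition below 50%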)", "settings": "HEK293-TLR3 RL24 IRF3 luciferase reporter, at 10 µM, stronger effect = higher value"}}, "note": "Calls of active or inactive are those of the source.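 The calls were made as follows, unless noted: active = NADPH fluorescence slope more negative than the mean of all samples by about 3 SD, 99.7% confidence; inactive = the rest.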"}
{"smiles": "Cc1ccc(NC(=O)CSc2nnc(-c3cnccn3)n2Cc2ccco2)cc1C", "values": [{"measurement": "cell count", "setting": "[1]", "result": 228}, {"measurement": "inhibition", "setting": "[1]", "result": "-3.5% (inactive)"}, {"measurement": "inhibition of aggregation", "setting": "[2]", "result": "4.6% (inactive)"}, {"measurement": "nuclei count", "setting": "[2]", "result": 76.2, "unit": "%"}, {"measurement": "inhibition", "setting": "[3]", "result": "35.1% (inactive)"}, {"measurement": "nuclei count", "setting": "[3]", "result": 65.4, "unit": "%"}, {"measurement": "fluorescence slope", "setting": "[4]", "result": "-0.418 (inactive)"}, {"measurement": "NADPH fluorescence slope", "setting": "[5]", "result": "3.1e-05 (inactive)"}, {"measurement": "slope", "setting": "[6]", "result": "0.00338 (inactive)"}, {"measurement": "inhibition", "setting": "[7]", "result": "6.92% (inactive)"}, {"measurement": "inhibition", "setting": "[8]", "result": "17.3% (inactive)"}]}
{"smiles": "O=C(NCCN1C(=O)C2C3C=CC(C3)C2C1=O)N1CCOCC1", "note": "(stereo not drawn)", "values": [{"measurement": "cell count", "setting": "[1]", "result": 549}, {"measurement": "inhibition", "setting": "[1]", "result": "-4.5% (inactive)"}, {"measurement": "inhibition of aggregation", "setting": "[2]", "result": "7.2% (inactive)"}, {"measurement": "nuclei count", "setting": "[2]", "result": 52.3, "unit": "%"}, {"measurement": "inhibition", "setting": "[3]", "result": "-8.6% (inactive)"}, {"measurement": "nuclei count", "setting": "[3]", "result": 69.7, "unit": "%"}, {"measurement": "fluorescence slope", "setting": "[4]", "result": "-0.586 (inactive)"}, {"measurement": "NADPH fluorescence slope", "setting": "[5]", "result": "-1e-05 (inactive)"}, {"measurement": "slope", "setting": "[6]", "result": "0.00653 (inactive)"}, {"measurement": "inhibition", "setting": "[7]", "result": "3.84% (inactive)"}, {"measurement": "inhibition", "setting": "[8]", "result": "27.8% (inactive)"}]}
{"smiles": "c1ccc(Cc2nn3c(Cn4cnc5ccccc54)nnc3s2)cc1", "values": [{"measurement": "cell count", "setting": "[1]", "result": 415}, {"measurement": "inhibition", "setting": "[1]", "result": "1.4% (inactive)"}, {"measurement": "inhibition of aggregation", "setting": "[2]", "result": "9.2% (inactive)"}, {"measurement": "nuclei count", "setting": "[2]", "result": 80.7, "unit": "%"}, {"measurement": "inhibition", "setting": "[3]", "result": "-19.6% (inactive)"}, {"measurement": "nuclei count", "setting": "[3]", "result": 91.6, "unit": "%"}, {"measurement": "fluorescence slope", "setting": "[4]", "result": "-0.512 (inactive)"}, {"measurement": "NADPH fluorescence slope", "setting": "[5]", "result": "-5.6e-05 (inactive)"}, {"measurement": "slope", "setting": "[6]", "result": "0.00479 (inactive)"}, {"measurement": "inhibition", "setting": "[7]", "result": "15.8% (inactive)"}, {"measurement": "inhibition", "setting": "[8]", "result": "-2.79% (inactive)"}]}
{"smiles": "O=C(COc1ccccc1Cl)NCCCN1CCOCC1", "values": [{"measurement": "cell count", "setting": "[1]", "result": 458}, {"measurement": "inhibition", "setting": "[1]", "result": "5.4% (inactive)"}, {"measurement": "inhibition of aggregation", "setting": "[2]", "result": "0% (inactive)"}, {"measurement": "nuclei count", "setting": "[2]", "result": 117, "unit": "%"}, {"measurement": "inhibition", "setting": "[3]", "result": "-11.3% (inactive)"}, {"measurement": "nuclei count", "setting": "[3]", "result": 126, "unit": "%"}, {"measurement": "fluorescence slope", "setting": "[4]", "result": "-0.509 (inactive)"}, {"measurement": "NADPH fluorescence slope", "setting": "[5]", "result": "-5.8e-05 (inactive)"}, {"measurement": "slope", "setting": "[6]", "result": "0.00528 (inactive)"}, {"measurement": "inhibition", "setting": "[7]", "result": "10.2% (inactive)"}, {"measurement": "inhibition", "setting": "[8]", "result": "18.2% (inactive)"}]}
{"smiles": "CSCCC(NS(=O)(=O)c1ccc2c(c1)oc(=O)n2C)C(=O)NC1CCCCC1", "note": "(stereo not drawn)", "values": [{"measurement": "cell count", "setting": "[1]", "result": 627}, {"measurement": "inhibition", "setting": "[1]", "result": "-6% (inactive)"}, {"measurement": "inhibition of aggregation", "setting": "[2]", "result": "7.8% (inactive)"}, {"measurement": "nuclei count", "setting": "[2]", "result": 93, "unit": "%"}, {"measurement": "inhibition", "setting": "[3]", "result": "-35.6% (inactive)"}, {"measurement": "nuclei count", "setting": "[3]", "result": 106, "unit": "%"}, {"measurement": "fluorescence slope", "setting": "[4]", "result": "-0.584 (inactive)"}, {"measurement": "NADPH fluorescence slope", "setting": "[5]", "result": "-3.7e-05 (inactive)"}, {"measurement": "slope", "setting": "[6]", "result": "0.00669 (inactive)"}, {"measurement": "inhibition", "setting": "[7]", "result": "11.8% (inactive)"}, {"measurement": "inhibition", "setting": "[8]", "result": "25.6% (inactive)"}]}
{"smiles": "Cc1cccc2cc(COC(=O)C(C)(C)C)c(=O)[nH]c12", "values": [{"measurement": "cell count", "setting": "[1]", "result": 364}, {"measurement": "inhibition", "setting": "[1]", "result": "5.1% (inactive)"}, {"measurement": "inhibition of aggregation", "setting": "[2]", "result": "2.3% (inactive)"}, {"measurement": "nuclei count", "setting": "[2]", "result": 102, "unit": "%"}, {"measurement": "inhibition", "setting": "[3]", "result": "14.2% (inactive)"}, {"measurement": "nuclei count", "setting": "[3]", "result": 89.1, "unit": "%"}, {"measurement": "fluorescence slope", "setting": "[4]", "result": "-0.471 (inactive)"}, {"measurement": "NADPH fluorescence slope", "setting": "[5]", "result": "3.7e-06 (inactive)"}, {"measurement": "slope", "setting": "[6]", "result": "0.0027 (inactive)"}, {"measurement": "inhibition", "setting": "[7]", "result": "10.9% (inactive)"}, {"measurement": "inhibition", "setting": "[8]", "result": "22.5% (inactive)"}]}
{"smiles": "CC1CCCCC1NC(=O)c1ccc(N2CCCC2=O)cc1", "note": "(stereo not drawn)", "values": [{"measurement": "cell count", "setting": "[1]", "result": 536}, {"measurement": "inhibition", "setting": "[1]", "result": "-21.7% (inactive)"}, {"measurement": "inhibition of aggregation", "setting": "[2]", "result": "-20.5% (inactive)"}, {"measurement": "nuclei count", "setting": "[2]", "result": 142, "unit": "%"}, {"measurement": "inhibition", "setting": "[3]", "result": "-20.8% (inactive)"}, {"measurement": "nuclei count", "setting": "[3]", "result": 103, "unit": "%"}, {"measurement": "fluorescence slope", "setting": "[4]", "result": "-0.51 (inactive)"}, {"measurement": "NADPH fluorescence slope", "setting": "[5]", "result": "3.4e-05 (inactive)"}, {"measurement": "slope", "setting": "[6]", "result": "0.00599 (inactive)"}, {"measurement": "inhibition", "setting": "[7]", "result": "5.47% (inactive)"}, {"measurement": "inhibition", "setting": "[8]", "result": "-5.67% (inactive)"}]}
{"smiles": "Cc1ccc(C(=O)N2CCCC(c3nc4c(nnn4Cc4ccccc4)c(=O)[nH]3)C2)cc1", "note": "(stereo not drawn)", "values": [{"measurement": "cell count", "setting": "[1]", "result": 671}, {"measurement": "inhibition", "setting": "[1]", "result": "-6.5% (inactive)"}, {"measurement": "inhibition of aggregation", "setting": "[2]", "result": "-2.8% (inactive)"}, {"measurement": "nuclei count", "setting": "[2]", "result": 118, "unit": "%"}, {"measurement": "inhibition", "setting": "[3]", "result": "-44.4% (inactive)"}, {"measurement": "nuclei count", "setting": "[3]", "result": 104, "unit": "%"}, {"measurement": "fluorescence slope", "setting": "[4]", "result": "-0.38 (inactive)"}, {"measurement": "NADPH fluorescence slope", "setting": "[5]", "result": "-5.9e-05 (inactive)"}, {"measurement": "slope", "setting": "[6]", "result": "0.00676 (inactive)"}, {"measurement": "inhibition", "setting": "[7]", "result": "13.8% (inactive)"}, {"measurement": "inhibition", "setting": "[8]", "result": "21.2% (inactive)"}]}
